{"source": "PubChem BioAssay AID687014", "about": "(The Scripps Research Institute Molecular Screening Center, 2013)", "note": "Out of some 370,000 compounds screened, about 6,800 (1.8%) were called active. The full list was thinned out, with actives kept by preference. Values without a mark were called inactive.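 The calls were made as follows: active = activation above a cutoff set at the mean of all screened compounds plus 3 SD (cut at about 10% in these data); inactive = the rest.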"}
{"system": "Nuclear hormone receptor DAF-12 (Heterodera glycines), GAL4 fusion", "experiment": "hgDAF-12 GAL4 fusion reporter activation – cell-based, luminescence, HEK293, UAS-luciferase, primary screen (AID 687014);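 also: 0% = DMSO wells and 100% = sodium butyrate wells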", "details": "HEK293 GAL4-hgDAF12 UAS-luciferase reporter, agonist luminescence; at 6.8 µM; stronger effect = higher value; normalized to butyrate control"}
{"smiles": "O=C(Nc1ccccc1)O/N=C1/CCCc2occc21", "activation": "1.6%"}
{"smiles": "CCOC(=O)CC(NC(=O)C1c2ccccc2Oc2ccccc21)c1ccc(C)cc1", "note": "(stereo unspecified)", "activation": "-2.51%"}
{"smiles": "O=C(c1ccco1)N1CCN(C(=O)c2cc(-c3ccccc3F)no2)CC1", "activation": "0.91%"}
{"smiles": "O=C(CCOc1ccccc1)NCc1ccccc1", "activation": "0.5%"}
{"smiles": "O=C(CCCCCn1c(=O)[nH]c2ccccc2c1=O)NCCc1c[nH]c2ccccc12", "activation": "-0.27%"}
{"smiles": "Cc1ccnc(NC(=O)C2CCN(S(=O)(=O)c3c(C)c(C)cc(C)c3C)CC2)c1", "activation": "14.9% (active)"}
{"smiles": "CN1CCN(c2ccc(NC(=O)c3ccc4c(c3)OCCO4)cc2Cl)CC1", "activation": "28.8% (active)"}
{"smiles": "O=C(COc1ccc(S(=O)(=O)N2CCCC2)cc1[N+](=O)[O-])N1CCCCC1", "activation": "-0.16%"}
{"smiles": "CCOC(=O)c1ccc2c(c1)nc(C)n2CC", "activation": "12.8% (active)"}
{"smiles": "COC(=O)C1=C(C)N(Cc2ccc(F)cc2)C(=S)NC1c1cccc(Cl)c1", "note": "(stereo unspecified)", "activation": "-2.2%"}
{"smiles": "CCOC(=O)C(=O)N(Cc1ccccc1)c1ccccc1C(=O)Nc1cc(OC)ccc1OC", "activation": "-2.17%"}
{"smiles": "CC(C)N1CCCCC(NC(=O)c2ccc3ccccc3c2)C1=O", "note": "(stereo unspecified)", "activation": "-0.24%"}
{"smiles": "COc1cc(SC)ccc1C(=O)Nc1cc(C)ccn1", "activation": "15.5% (active)"}
{"smiles": "Cc1ccccc1CN1CCCCC(NC(=O)Nc2ccccc2F)C1=O", "note": "(stereo unspecified)", "activation": "-3.67%"}
{"smiles": "COc1ccc(C(=O)COC(=O)CN2C(=O)C3CC=CCC3C2=O)c(OC)c1", "note": "(stereo unspecified)", "activation": "-0.12%"}
{"smiles": "COc1cccc(C(=O)Nc2cc3c(cc2Br)OCCCO3)c1", "activation": "13.2% (active)"}
{"smiles": "Cc1ccc(S(=O)(=O)N(NC2=NS(=O)(=O)c3ccccc32)C(=O)c2ccccc2)cc1", "activation": "0.43%"}
{"smiles": "O=C(O)c1c(NC(=O)N2CCCC2)sc2c1CCCC2", "activation": "0.58%"}
{"smiles": "COC(=O)c1ccc(COC(=O)C2CCN(S(=O)(=O)c3c(Cl)cccc3Cl)CC2)o1", "activation": "-1.37%"}
{"smiles": "COc1ccc(C(=O)OCCN(C)C2CN(Cc3cn(Cc4cccc(C)c4)nn3)S(=O)(=O)C2)cc1OC", "note": "(stereo unspecified)", "activation": "0.81%"}
{"smiles": "CN1[C@H](Cc2ccccc2)COc2cccc(N3CCSCC3)c2S1(=O)=O", "activation": "4.83%"}
{"smiles": "Cc1ccccc1NC(=O)C1CCN(c2ncccn2)CC1", "activation": "2.53%"}
{"smiles": "O=C(Nc1ccccc1C(=O)NCCCn1ccnc1)c1ccc(Cl)cc1Cl", "activation": "-1.62%"}
{"smiles": "CCCCCN1CCCCC(NC(=O)C(C)CCC)C1=O", "note": "(stereo unspecified)", "activation": "2.68%"}
{"smiles": "O=C(Nc1ccccc1C(=O)N1CCOCC1)c1ccc(Cl)cc1", "activation": "-2.57%"}
{"smiles": "COC(=O)C[C@H]1C=C[C@@H](NS(=O)(=O)c2ccc(C)cc2)[C@@H](CO)O1", "activation": "3.19%"}
{"smiles": "COc1ccc(NC(=O)COC(=O)c2ccncc2)c(OC)c1", "activation": "-1.12%"}
{"smiles": "Brc1ccc(-c2nnc(-c3ccccc3)o2)o1", "activation": "11.2% (active)"}
{"smiles": "CC(C)C(=O)Nc1c(C(=O)c2ccc(F)cc2)oc2ccccc12", "activation": "-0.79%"}
{"smiles": "CN1C(=O)C(Br)(Br)CC1c1cccnc1", "note": "(stereo unspecified)", "activation": "2.1%"}
{"smiles": "Cc1ccc(SCCC(=O)NC(C(C)C)C(C)C)cc1", "activation": "-2.93%"}
{"smiles": "COc1ccc(C(=O)CSc2nnc(-c3cnccn3)n2-c2ccc(C)cc2)cc1", "activation": "-1.45%"}
{"smiles": "COC(=O)N/N=C/c1cn(CCCOc2ccc(C)cc2)c2ccccc12", "activation": "15% (active)"}
{"smiles": "CCc1ccc(C2=CC(=O)CC(C)(C)C2=O)cc1", "activation": "-0.49%"}
{"smiles": "Cc1ccc(NC(=O)Nc2cc(C)nn2-c2ccccc2)cc1", "activation": "0.6%"}
{"smiles": "Cc1ccc(-n2c(C)cc(C(=O)CSc3nnc4ccccn34)c2C)cc1", "activation": "11.6% (active)"}
{"smiles": "Brc1ccccc1C1N=C(c2ccccc2)NO1", "note": "(stereo unspecified)", "activation": "20.2% (active)"}
{"smiles": "COC(=O)C[C@H]1CC[C@H]2[C@H](COc3ccc(NC(=O)C4CC4)cc3C(=O)N2C)O1", "activation": "1.59%"}
{"smiles": "O=C(Nc1ccccc1)c1ccc2c(c1)OCCCO2", "activation": "15.1% (active)"}
{"smiles": "CCN(CC)C(=O)CC[C@@H]1CC[C@]2(CCCN(S(=O)(=O)C3CCCCC3)C2)O1", "activation": "0.45%"}
{"smiles": "O=C(OCc1nnc(-c2ccccc2)o1)c1ccc2c(c1)C(=O)N(CCc1ccccc1)C2=O", "activation": "-0.76%"}
{"smiles": "CC(C)c1cccc(-c2csc(C(O)c3ccccc3)n2)c1", "note": "(stereo unspecified)", "activation": "5.67%"}
{"smiles": "Cc1nc2ccccc2n1C(=O)N1CCOCC1", "activation": "1.42%"}
{"smiles": "COC(=O)[C@]12C[C@H](CC(=O)NCCCCc3ccccc3)C(=O)N(Cc3ccc4c(c3)OCO4)C1=C[C@H](C(C)(C)C)O[C@@H]2C", "activation": "0.98%"}
{"smiles": "Cc1cc(Br)cn2c(Cc3ccccc3C(F)(F)F)c(-c3ccc(Cl)cc3)nc12", "activation": "0.95%"}
{"smiles": "O=C(OCC#CCSc1nnc(-c2ccco2)o1)c1ccc(F)cc1", "activation": "-3.04%"}
{"smiles": "Cn1c(-c2ccc(C(=O)c3ccccc3)s2)nc2ccccc21", "activation": "13.5% (active)"}
{"smiles": "COc1ccnc(NC(=S)N2CCN(c3ncc(C(F)(F)F)cc3Cl)CC2)c1", "activation": "2.05%"}
{"smiles": "COc1ccccc1CCn1cnc(-c2ccccc2)c1C(C)C", "activation": "-2.29%"}
{"smiles": "NC(=O)C1(Nc2ccc(-c3ccccc3)cc2)CCCC1", "activation": "0.26%"}
{"smiles": "C#CCN(C[C@@H]1[C@@H](OC(=O)NC2CC2)[C@@H](OC(=O)NC2CC2)Cn2c(=O)ccc(=O)n21)S(=O)(=O)c1ccc(C)cc1", "activation": "-1.94%"}
{"smiles": "COc1cccc(CNC(=O)[C@H]2CCCN2C(=O)[C@H]2CCCN2C(=O)c2ccc(F)cc2)c1", "activation": "-0.01%"}
{"smiles": "O=C(NCCc1csc(-c2ccccc2)n1)c1ccccc1F", "activation": "-3.44%"}
{"smiles": "CC(=O)Nc1ccc(NC(=O)CSc2nnnn2C2CCCCC2)cc1", "activation": "0.66%"}
{"smiles": "COc1ccc(C(=O)/C=C/c2ccc(-c3ccccc3)cc2)cc1CSCC(=O)O", "activation": "-3.73%"}
{"smiles": "COc1ccc(CCc2nc(-c3cccs3)no2)cc1", "activation": "11.6% (active)"}
{"smiles": "O=C(Nc1ccc(Br)cc1)OCCN1C(=O)CCC12CCC(c1ccccc1)CC2", "note": "(stereo unspecified)", "activation": "-0.22%"}
{"smiles": "CCC(C(=O)NC(C)(C)C)n1c(-c2ccccc2)nc2ccccc21", "note": "(stereo unspecified)", "activation": "0.22%"}
{"smiles": "CC(C)(C)c1ccc(C(=O)Nc2cc(Cl)c(Br)cc2C(=O)O)cc1", "activation": "-1.36%"}
{"smiles": "Cc1cc(C)nc(NC(=O)/C=C/c2ccc(Cl)cc2)n1", "activation": "-0.13%"}
{"smiles": "CCn1c(NC(=O)c2nn(C)cc2Br)nc2ccccc21", "activation": "-4.58%"}
{"smiles": "C/C(=N\\Nc1ccc(S(N)(=O)=O)cc1[N+](=O)[O-])c1cccs1", "activation": "-0.57%"}
{"smiles": "Cc1ccccc1C(=O)NC(=S)NC1CC1", "activation": "0.72%"}
{"smiles": "CCOC(=O)[C@]12CCCC3=C1N(CCC3)C(=O)[C@@H](CC(=O)NCc1cccs1)C2", "activation": "1.07%"}
{"smiles": "Nc1nc2cc(Cl)ccc2n1N", "activation": "0.42%"}
{"smiles": "C/C(=N\\NC(=O)c1ccoc1C)c1ccccc1O", "activation": "11.5% (active)"}
{"smiles": "Cc1ccc(-n2c(SCC(=O)Nc3cccc4ccccc34)nnc2-c2ccco2)cc1", "activation": "-1.7%"}
{"smiles": "COc1cccc(/C=C2\\CC3(OC(C)=O)CCCN2C3)c1", "note": "(stereo unspecified)", "activation": "1.14%"}
{"smiles": "Cc1ccc(NC(=O)CN2CCC(C(N)=O)CC2)cc1[N+](=O)[O-]", "activation": "0.92%"}
{"smiles": "CC(=O)c1c(Nc2ccccc2)sc(C(=O)c2ccccc2)c1C", "activation": "4.88%"}
{"smiles": "O=S1(=O)c2ccc(Br)cc2-n2nncc2CN1Cc1cccc(Cl)c1", "activation": "6.32%"}
{"smiles": "CC1CN/C(=C\\C(=O)c2ccc(Br)cc2)C(=O)N1", "note": "(stereo unspecified)", "activation": "10.5% (active)"}
{"smiles": "O=C1CC[C@@]23CCCN2C(=O)CCC[C@H]3[C@H]1Cc1ccccc1", "activation": "-4.37%"}
{"smiles": "CCS(=O)(=O)n1nc(-c2ccc(OC)cc2)nc1SC", "activation": "2.82%"}
{"smiles": "Cc1cc(NC(=O)C(C)N2C(=O)c3ccccc3S2(=O)=O)no1", "note": "(stereo unspecified)", "activation": "-0.78%"}
{"smiles": "COc1ccc(-c2ccc3c(n2)CCCN3S(=O)(=O)c2ccc(C)cc2)cc1", "activation": "1.42%"}
{"smiles": "O=C(C(=O)N1CCC(CNS(=O)(=O)Cc2ccccc2)CC1)c1cc2ccccc2o1", "activation": "-2.92%"}
{"smiles": "CN(C)c1ccc(/C=N/NC(=O)c2ccc(Cn3cc(Br)cn3)o2)cc1", "activation": "5.9%"}
{"smiles": "Cc1ccc(-c2nc(-c3ccncc3)no2)c(C)c1", "activation": "12.5% (active)"}
{"smiles": "O=C1Oc2ccccc2C(=O)/C1=C/c1ccccc1O", "activation": "-1.59%"}
{"smiles": "COC(=O)[C@H](C(C)C)N(CCc1cn(Cc2ccccc2)nn1)S(=O)(=O)c1ccc(F)cc1Br", "activation": "-2.66%"}
{"smiles": "CC(C)n1c(O)c(N=Nc2ccccn2)c2ccccc21", "activation": "1.77%"}
{"smiles": "CN(C)c1ccc(-c2nnc(-c3cccnc3)o2)cc1", "activation": "10.8% (active)"}
{"smiles": "COc1ccccc1CCNC(=O)C1CCN(c2nc(C)cc(C)n2)CC1", "activation": "-1.32%"}
{"smiles": "C[C@@H]1CN([C@H](C)CO)C(=O)CCCn2cc(nn2)CO[C@H]1CN(C)C(=O)Nc1ccc(N2CCCCC2)cc1", "activation": "5.88%"}
{"smiles": "CCCOc1ccccc1-c1nc(SCCC(=O)O)n[nH]1", "activation": "-0.41%"}
{"smiles": "O=C(NCCc1ccc(F)cc1)c1n[nH]c2ccccc12", "activation": "4.51%"}
{"smiles": "CCCCCn1nnnc1-c1nc2cc3ccccc3cc2[nH]c1=O", "activation": "0.65%"}
{"smiles": "Cc1ccc(C(=O)Nc2ncccc2C)cc1S(=O)(=O)N1CCOCC1", "activation": "1.72%"}
{"smiles": "CCc1ccc2oc(-c3ccc(N)cc3)nc2c1", "activation": "15.5% (active)"}
{"smiles": "O=C(C=CC(=O)Nc1ccc(F)cc1F)Nc1ccc(F)cc1F", "activation": "-0.27%"}
